Tests used:
Assay in all cases: DAPPL (digital affinity profiling via proximity ligation, sequencing); 10 mM Tris-HCl pH 7.5, 50 mM NaCl, 1 mM DTT, 4% glycerol, room temperature, 30 min; GST-TFs on glutathione beads, 16-mer random dsDNA library, 0.1% formaldehyde crosslink after washing; high values mean tight binding
FLI1 = target: T1, FLI1 (Homo sapiens, UniProt Q01543 1-452); conditions: protein: recombinant; tags: N-terminal GST; dsDNA, one strand shown
T1 sequence: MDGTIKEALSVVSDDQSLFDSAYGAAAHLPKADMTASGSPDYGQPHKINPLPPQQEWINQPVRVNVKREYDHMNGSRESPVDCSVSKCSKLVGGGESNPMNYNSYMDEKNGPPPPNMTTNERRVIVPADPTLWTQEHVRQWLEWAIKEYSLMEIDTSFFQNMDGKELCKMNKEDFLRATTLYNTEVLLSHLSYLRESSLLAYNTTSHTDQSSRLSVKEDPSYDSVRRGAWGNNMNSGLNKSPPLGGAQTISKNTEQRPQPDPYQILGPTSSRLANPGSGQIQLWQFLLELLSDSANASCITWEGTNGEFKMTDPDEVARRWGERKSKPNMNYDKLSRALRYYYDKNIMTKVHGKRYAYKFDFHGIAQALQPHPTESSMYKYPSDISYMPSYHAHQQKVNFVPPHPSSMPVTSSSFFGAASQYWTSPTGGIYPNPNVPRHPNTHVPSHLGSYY
Method in brief: (§1)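 Yeast served to express human transcription factors as GST fusions, which were then captured on glutathione beads and labelled with DNA barcodes. Pooled with a tag-only sample, they were incubated with 200 nmole of a 16-mer random double-stranded DNA library for 30 min at room temperature in Tris/NaCl/DTT/glycerol buffer, washed, crosslinked with 0.1% formaldehyde, ligated by proximity, amplified by PCR and sequenced. Dividing each hexamer's read frequency for a factor by its frequency for the tag-only sample gives the binding signal.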

ELK1 = target: T2, ELK1 (Homo sapiens, UniProt P19419 1-428); conditions: protein: recombinant; tags: N-terminal GST; dsDNA, one strand shown
T2 sequence: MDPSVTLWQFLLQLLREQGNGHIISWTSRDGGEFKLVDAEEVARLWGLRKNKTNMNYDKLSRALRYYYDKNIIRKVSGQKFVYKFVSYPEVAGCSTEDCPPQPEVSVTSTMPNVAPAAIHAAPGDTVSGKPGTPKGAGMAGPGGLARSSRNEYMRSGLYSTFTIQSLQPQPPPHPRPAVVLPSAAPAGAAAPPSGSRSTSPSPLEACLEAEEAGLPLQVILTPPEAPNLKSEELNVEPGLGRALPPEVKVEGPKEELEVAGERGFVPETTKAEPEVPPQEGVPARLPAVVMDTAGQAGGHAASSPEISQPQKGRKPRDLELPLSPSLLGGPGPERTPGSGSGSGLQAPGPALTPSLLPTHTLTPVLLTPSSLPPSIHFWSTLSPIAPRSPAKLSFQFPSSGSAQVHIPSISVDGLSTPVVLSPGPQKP
Method in brief: as §1

GABPA = target: T3, GABPA (Homo sapiens, UniProt Q06546 1-454); conditions: protein: recombinant; tags: N-terminal GST; dsDNA, one strand shown
T3 sequence: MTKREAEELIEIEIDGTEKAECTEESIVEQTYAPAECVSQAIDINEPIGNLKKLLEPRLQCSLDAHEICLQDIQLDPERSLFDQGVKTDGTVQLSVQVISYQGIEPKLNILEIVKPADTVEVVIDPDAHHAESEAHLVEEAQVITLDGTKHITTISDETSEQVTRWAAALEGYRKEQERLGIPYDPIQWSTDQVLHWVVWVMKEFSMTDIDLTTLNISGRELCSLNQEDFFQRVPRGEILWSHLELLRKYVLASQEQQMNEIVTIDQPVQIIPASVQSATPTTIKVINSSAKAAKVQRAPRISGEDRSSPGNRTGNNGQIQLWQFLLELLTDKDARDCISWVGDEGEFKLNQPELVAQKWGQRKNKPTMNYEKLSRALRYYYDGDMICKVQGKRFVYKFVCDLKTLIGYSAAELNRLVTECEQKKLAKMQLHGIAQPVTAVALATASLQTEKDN
Method in brief: as §1

ERG = target: T4, ERG (Homo sapiens, UniProt P11308 1-479); conditions: protein: recombinant; tags: N-terminal GST; dsDNA, one strand shown
T4 sequence: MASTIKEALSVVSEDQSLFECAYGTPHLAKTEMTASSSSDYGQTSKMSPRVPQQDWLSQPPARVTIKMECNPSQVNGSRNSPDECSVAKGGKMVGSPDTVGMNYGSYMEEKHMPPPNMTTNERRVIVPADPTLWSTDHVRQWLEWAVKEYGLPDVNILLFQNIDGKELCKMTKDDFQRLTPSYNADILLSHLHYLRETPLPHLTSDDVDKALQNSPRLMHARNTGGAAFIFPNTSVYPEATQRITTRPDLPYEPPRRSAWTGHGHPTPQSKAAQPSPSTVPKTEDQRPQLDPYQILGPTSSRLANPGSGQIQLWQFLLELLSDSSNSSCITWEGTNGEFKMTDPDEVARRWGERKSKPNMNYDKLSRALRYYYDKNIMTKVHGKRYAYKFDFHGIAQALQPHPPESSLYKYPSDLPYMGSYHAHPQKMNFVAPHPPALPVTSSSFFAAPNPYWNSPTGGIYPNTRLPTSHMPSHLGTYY
Method in brief: as §1

ELF1 = ELF1 (Homo sapiens, UniProt P32519 1-619); conditions: protein: recombinant; tags: N-terminal GST; dsDNA, one strand shown
ELF1, sequence (P32519 whole entry): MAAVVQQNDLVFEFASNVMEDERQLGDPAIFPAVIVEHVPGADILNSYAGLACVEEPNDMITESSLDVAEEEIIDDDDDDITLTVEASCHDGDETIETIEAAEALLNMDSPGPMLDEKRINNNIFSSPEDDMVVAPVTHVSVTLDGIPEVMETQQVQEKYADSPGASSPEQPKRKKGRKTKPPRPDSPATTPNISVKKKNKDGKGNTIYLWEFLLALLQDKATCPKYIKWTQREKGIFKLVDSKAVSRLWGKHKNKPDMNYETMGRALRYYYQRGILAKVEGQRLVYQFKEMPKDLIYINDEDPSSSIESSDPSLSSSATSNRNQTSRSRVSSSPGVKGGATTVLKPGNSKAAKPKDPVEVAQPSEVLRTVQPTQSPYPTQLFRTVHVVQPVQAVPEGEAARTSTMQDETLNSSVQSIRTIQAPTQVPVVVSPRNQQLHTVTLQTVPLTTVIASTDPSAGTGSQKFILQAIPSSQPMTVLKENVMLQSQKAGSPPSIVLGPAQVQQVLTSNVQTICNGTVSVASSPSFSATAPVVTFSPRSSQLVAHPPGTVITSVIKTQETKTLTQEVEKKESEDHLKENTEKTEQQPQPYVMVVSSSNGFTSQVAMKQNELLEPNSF
Method in brief: as §1

EHF = target: T5, EHF (Homo sapiens, UniProt Q9NZC4 1-300); conditions: protein: recombinant; tags: N-terminal GST; dsDNA, one strand shown
T5 sequence: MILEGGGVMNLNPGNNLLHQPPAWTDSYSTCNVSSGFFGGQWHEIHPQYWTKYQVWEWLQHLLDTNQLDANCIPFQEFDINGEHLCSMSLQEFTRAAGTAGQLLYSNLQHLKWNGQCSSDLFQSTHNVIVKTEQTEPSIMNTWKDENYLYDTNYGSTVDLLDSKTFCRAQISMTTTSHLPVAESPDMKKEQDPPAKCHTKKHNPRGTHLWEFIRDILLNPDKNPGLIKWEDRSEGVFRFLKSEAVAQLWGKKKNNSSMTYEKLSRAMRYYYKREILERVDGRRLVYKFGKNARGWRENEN
Method in brief: as §1

SPI1 = SPI1 (Homo sapiens, UniProt P17947 1-270); conditions: protein: recombinant; tags: N-terminal GST; dsDNA, one strand shown
Method in brief: as §1

SPIB = SPIB (Homo sapiens, UniProt Q01892 1-262); conditions: protein: recombinant; tags: N-terminal GST; dsDNA, one strand shown
SPIB, sequence (Q01892 whole entry): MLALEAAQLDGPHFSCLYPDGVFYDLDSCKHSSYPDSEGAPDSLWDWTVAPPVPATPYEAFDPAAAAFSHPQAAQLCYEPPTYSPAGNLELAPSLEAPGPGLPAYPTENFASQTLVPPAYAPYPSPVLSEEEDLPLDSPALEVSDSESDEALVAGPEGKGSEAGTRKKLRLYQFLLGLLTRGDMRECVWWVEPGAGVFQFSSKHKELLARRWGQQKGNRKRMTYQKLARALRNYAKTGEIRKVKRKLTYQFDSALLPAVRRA
Method in brief: as §1

ELK3 = target: T6, ELK3 (Homo sapiens, UniProt P41970 1-407); conditions: protein: recombinant; tags: N-terminal GST; dsDNA, one strand shown
T6 sequence: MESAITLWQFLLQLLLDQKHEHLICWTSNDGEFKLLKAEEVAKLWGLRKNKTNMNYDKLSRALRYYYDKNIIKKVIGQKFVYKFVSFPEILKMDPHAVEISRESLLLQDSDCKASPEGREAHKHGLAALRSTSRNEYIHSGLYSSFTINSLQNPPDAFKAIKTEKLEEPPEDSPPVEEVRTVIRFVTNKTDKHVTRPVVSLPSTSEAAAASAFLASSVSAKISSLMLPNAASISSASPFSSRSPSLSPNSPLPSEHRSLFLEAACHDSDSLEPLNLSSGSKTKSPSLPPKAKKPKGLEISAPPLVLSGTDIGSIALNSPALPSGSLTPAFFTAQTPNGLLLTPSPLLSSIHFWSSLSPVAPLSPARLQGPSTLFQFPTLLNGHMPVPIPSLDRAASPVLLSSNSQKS
Method in brief: as §1

FEV = target: T7, FEV (Homo sapiens, UniProt Q99581 1-238); conditions: protein: recombinant; tags: N-terminal GST; dsDNA, one strand shown
T7 sequence: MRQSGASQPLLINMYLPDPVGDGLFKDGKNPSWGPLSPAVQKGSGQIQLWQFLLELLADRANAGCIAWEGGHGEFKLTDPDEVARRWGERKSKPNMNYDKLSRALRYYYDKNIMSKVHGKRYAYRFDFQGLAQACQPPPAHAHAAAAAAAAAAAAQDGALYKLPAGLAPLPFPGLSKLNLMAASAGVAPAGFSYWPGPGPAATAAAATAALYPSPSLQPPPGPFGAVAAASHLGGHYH
Method in brief: as §1

ETV5 = ETV5 (Homo sapiens, UniProt P41161 1-510); conditions: protein: recombinant; tags: N-terminal GST; dsDNA, one strand shown
ETV5, sequence (P41161 whole entry): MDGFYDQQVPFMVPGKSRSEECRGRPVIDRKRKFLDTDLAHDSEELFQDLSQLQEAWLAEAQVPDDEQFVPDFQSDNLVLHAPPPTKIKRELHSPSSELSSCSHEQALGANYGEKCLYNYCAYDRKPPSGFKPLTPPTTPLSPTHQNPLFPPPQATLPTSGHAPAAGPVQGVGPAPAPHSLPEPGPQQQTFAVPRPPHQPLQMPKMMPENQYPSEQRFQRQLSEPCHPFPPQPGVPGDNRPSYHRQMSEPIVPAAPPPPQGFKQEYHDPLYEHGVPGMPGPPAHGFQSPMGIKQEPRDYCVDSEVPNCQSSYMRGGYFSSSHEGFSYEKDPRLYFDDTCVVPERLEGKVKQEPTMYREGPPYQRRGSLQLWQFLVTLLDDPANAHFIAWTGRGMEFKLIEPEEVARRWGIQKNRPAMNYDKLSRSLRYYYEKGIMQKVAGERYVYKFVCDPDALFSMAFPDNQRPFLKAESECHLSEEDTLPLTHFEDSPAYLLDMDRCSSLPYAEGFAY
Method in brief: as §1

HSF1 = HSF1 (Homo sapiens, UniProt Q00613 1-529); conditions: protein: recombinant; tags: N-terminal GST; chain copies: 3; dsDNA, one strand shown
HSF1, sequence (Q00613 whole entry): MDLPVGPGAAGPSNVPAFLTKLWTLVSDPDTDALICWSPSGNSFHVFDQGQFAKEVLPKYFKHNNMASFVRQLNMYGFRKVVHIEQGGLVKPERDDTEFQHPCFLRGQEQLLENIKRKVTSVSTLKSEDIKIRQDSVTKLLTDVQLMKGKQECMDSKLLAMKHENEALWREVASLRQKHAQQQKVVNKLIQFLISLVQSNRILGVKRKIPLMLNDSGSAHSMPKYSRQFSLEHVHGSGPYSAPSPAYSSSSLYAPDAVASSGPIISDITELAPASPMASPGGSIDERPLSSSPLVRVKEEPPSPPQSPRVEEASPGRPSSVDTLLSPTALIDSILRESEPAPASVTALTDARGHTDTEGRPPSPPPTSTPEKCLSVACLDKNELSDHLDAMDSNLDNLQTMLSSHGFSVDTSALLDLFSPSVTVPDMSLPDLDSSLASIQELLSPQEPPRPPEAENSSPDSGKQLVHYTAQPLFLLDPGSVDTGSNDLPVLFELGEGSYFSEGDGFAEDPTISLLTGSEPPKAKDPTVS
Method in brief: as §1

SPIC = target: T8, SPIC (Homo sapiens, UniProt Q8N5J4 1-248); conditions: protein: recombinant; tags: N-terminal GST; dsDNA, one strand shown
T8 sequence: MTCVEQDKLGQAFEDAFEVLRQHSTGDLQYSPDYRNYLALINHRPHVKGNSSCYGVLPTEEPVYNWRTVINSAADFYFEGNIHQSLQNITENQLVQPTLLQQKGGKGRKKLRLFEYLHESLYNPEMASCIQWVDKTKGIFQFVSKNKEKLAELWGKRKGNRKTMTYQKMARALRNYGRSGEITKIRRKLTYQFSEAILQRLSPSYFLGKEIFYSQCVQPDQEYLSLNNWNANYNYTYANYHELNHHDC
Method in brief: as §1

ELF4 = ELF4 (Homo sapiens, UniProt Q99607 1-663); conditions: protein: recombinant; tags: N-terminal GST; dsDNA, one strand shown
ELF4, sequence (Q99607 whole entry): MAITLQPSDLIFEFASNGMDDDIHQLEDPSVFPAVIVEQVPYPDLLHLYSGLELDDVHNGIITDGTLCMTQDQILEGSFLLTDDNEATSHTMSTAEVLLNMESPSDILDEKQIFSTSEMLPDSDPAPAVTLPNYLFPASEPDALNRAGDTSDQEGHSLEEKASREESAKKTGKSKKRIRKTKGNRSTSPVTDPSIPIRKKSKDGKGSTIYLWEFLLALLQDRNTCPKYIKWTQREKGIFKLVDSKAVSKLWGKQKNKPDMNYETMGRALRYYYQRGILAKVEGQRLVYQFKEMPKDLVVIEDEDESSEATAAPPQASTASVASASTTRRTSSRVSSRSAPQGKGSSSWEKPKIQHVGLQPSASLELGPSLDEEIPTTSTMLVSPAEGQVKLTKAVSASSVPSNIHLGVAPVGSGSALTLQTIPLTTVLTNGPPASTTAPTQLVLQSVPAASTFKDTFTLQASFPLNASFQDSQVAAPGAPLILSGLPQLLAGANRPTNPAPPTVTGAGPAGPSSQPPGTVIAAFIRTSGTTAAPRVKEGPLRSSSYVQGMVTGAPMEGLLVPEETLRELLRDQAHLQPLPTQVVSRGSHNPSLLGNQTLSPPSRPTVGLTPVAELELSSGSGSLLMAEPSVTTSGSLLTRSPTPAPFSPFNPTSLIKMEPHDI
Method in brief: as §1

ELK4 = target: T9, ELK4 (Homo sapiens, UniProt P28324-2 1-405); conditions: protein: recombinant; tags: N-terminal GST; dsDNA, one strand shown
T9 sequence: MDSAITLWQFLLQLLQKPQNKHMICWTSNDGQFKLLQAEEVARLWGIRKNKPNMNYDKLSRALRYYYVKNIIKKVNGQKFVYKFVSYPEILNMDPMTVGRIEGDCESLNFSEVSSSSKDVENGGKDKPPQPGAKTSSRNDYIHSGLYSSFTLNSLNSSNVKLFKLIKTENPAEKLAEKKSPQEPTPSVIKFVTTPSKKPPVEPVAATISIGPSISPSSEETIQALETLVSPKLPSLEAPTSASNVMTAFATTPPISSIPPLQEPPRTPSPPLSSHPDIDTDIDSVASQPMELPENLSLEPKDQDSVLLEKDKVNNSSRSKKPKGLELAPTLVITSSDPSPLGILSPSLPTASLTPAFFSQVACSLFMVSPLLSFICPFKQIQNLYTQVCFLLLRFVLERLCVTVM
Method in brief: as §1

ELF3 = target: T10, ELF3 (Homo sapiens, UniProt P78545 1-371); conditions: protein: recombinant; tags: N-terminal GST; dsDNA, one strand shown
T10 sequence: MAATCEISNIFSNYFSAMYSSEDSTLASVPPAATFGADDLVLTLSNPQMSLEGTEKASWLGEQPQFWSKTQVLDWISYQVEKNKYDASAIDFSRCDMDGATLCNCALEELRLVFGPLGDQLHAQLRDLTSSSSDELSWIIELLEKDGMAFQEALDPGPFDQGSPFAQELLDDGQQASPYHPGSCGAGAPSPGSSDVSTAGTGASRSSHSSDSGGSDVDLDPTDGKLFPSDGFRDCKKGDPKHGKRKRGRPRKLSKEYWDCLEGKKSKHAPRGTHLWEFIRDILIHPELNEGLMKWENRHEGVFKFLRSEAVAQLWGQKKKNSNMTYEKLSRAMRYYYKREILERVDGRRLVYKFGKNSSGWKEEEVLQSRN
Method in brief: as §1

ETV1 = ETV1 (Homo sapiens, UniProt P50549 1-477); conditions: protein: recombinant; tags: N-terminal GST; dsDNA, one strand shown
ETV1, sequence (P50549 whole entry): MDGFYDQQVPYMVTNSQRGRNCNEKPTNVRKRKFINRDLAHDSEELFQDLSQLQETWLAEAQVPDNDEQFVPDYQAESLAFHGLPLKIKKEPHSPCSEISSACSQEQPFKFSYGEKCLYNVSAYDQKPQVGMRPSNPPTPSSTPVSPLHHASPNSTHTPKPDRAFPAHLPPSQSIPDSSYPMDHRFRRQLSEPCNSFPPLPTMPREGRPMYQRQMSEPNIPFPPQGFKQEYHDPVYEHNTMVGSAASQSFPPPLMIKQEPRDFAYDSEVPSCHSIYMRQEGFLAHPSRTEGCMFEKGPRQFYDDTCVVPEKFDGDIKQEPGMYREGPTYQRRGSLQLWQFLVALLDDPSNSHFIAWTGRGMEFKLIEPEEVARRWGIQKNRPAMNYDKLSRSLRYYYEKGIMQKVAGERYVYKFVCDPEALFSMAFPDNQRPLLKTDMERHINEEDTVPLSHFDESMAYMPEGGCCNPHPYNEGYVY
Method in brief: as §1

Sequence: GTGCTA
- binding signal (FLI1): 1.11 fold enrichment (6-mer frequency, TF over GST control)
- binding signal (ELK1): 1.09 fold enrichment (6-mer frequency, TF over GST control)
- binding signal (GABPA): 1.04 fold enrichment (6-mer frequency, TF over GST control)
- binding signal (ERG): 1.09 fold enrichment (6-mer frequency, TF over GST control)
- binding signal (ELF1): 1.12 fold enrichment (6-mer frequency, TF over GST control)
- binding signal (EHF): 1.03 fold enrichment (6-mer frequency, TF over GST control)
- binding signal (SPI1): 1.25 fold enrichment (6-mer frequency, TF over GST control)
- binding signal (SPIB): 1.1 fold enrichment (6-mer frequency, TF over GST control)
- binding signal (ELK3): 1.14 fold enrichment (6-mer frequency, TF over GST control)
- binding signal (FEV): 1.11 fold enrichment (6-mer frequency, TF over GST control)
- binding signal (ETV5): 1.16 fold enrichment (6-mer frequency, TF over GST control)
- binding signal (HSF1): 1.07 fold enrichment (6-mer frequency, TF over GST control)
- binding signal (SPIC): 1.17 fold enrichment (6-mer frequency, TF over GST control)
- binding signal (ELF4): 1.07 fold enrichment (6-mer frequency, TF over GST control)
- binding signal (ELK4): 1.08 fold enrichment (6-mer frequency, TF over GST control)
- binding signal (ELF3): 1.12 fold enrichment (6-mer frequency, TF over GST control)
- binding signal (ETV1): 1.1 fold enrichment (6-mer frequency, TF over GST control)

— PMC7862700, “An all-to-all approach to the identification of sequence-specific readers for epigenetic DNA modifications on cytosine”
